# Calls of active or inactive are those of the source. How the source made its calls: active means hit-call score of the fitted dose curve at least 0.9, where 1 is the maximum; inactive means score below 0.9.
# Experiment: BSK_3C_TissueFactor: BioMAP Diversity Plus: 3C Assay for Tissue Factor Biomarker Activity (AID 2282997)
# Settings: BioMAP 3C HUVEC, tissue factor biomarker readout; actives raise or lower the signal
# Description: BSK_3C is a cell-based, multiplexed-readout assay that uses umbilical vein endothelium, a human vascular primary cell, with measurements taken at 24 hours after chemical dosing in a 96-well plate.BSK_3C_TissueFactor is an assay component measured in the BSK_3C assay. It measures Tissue Factor antibody related to regulation of gene expression using ELISA technology.Data from the assay component BSK_3C_TissueFactor was analyzed into 1 assay endpoint. This assay endpoint, BSK_3C_TissueFactor, was analyzed with bidirectional fitting relative to DMSO as the negative control and baseline of activity. Using a type of binding reporter, gain or loss-of-signal activity can be used to understand changes in the signaling as they relate to the gene F3. Furthermore, this assay endpoint can be referred to as a primary readout, because this assay has produced multiple assay endpoints where this one serves a signaling function. To generalize the intended target to other relatable targets, this assay endpoint is annotated to the cytokine intended target family, where the subfamily is coagulation factor.
# The levels of cell surface (or secreted, indicated by the prefix "s") biomarker endpoints were measured by ELISA. Overt cytotoxicity to cells in confluent adherent cultures (all systems other than the BT system) was assessed by measuring total protein levels using sulforhodamine B (SRB) staining in parallel cultures at the time of biomarker measurements, indicated as SRB endpoints. For proliferation assays for adherent cell types, individual cell types are cultured at sub-confluence and relative cell numbers quantified by SRB staining at time points optimized for each system (48 h: 3C and CASM3C systems; 72 h: BT and HDF3CGF systems; 96 h: SAg system). SRB was performed by staining cells with 0.1% SRB after fixation with 10% TCA and reading wells at 560 nm.Viability and proliferation of PBMC (T cells) was quantified by Alamar Blue reduction for the SAg and BT systems. For PBMC viability (referred to as PBMC Cytotoxicity within the assay endpoint names), cells were plated (75,000/well in a 96-well plate) and then chemical samples added for 1 h before addition of activators, SEB and TSST-1 (20 ng/mL final concentration each). Cells were incubated for 90 h. Then, Alamar Blue (20 uL/well) (Invitrogen, Cat DAL1100) was added for 6 h, and the plates were read with a fluorescence microplate reader at 546/580 nm (excitation/emission). For PBMC proliferation, cells were plated and activated as above but incubated for only 16 h prior to addition of Alamar Blue. Plates were read after 6 h.
Compound,outcome,AC50
CC(C)Oc1ccccc1O,inactive,–
CCCCC(CC)COCCC#N (stereo not given),inactive,–
O=P(c1ccccc1)(c1ccccc1)c1ccccc1,inactive,–
CCc1c(C)cc(N)c(CC)c1N,inactive,–
Nc1cc([N+](=O)[O-])ccc1Cl,inactive,–
Cc1cc(C2(c3cc(C)c(O)cc3C)OS(=O)(=O)c3ccccc32)c(C)cc1O,inactive,–
CNC[C@H](O)c1cccc(O)c1,inactive,–
CCCCCCCCCC=O,inactive,–
CCCCCCCCC=O,inactive,–
OC[C@H]1O[C@H](O[C@]2(CCl)O[C@H](CCl)[C@@H](O)[C@@H]2O)[C@H](O)[C@@H](O)[C@H]1Cl,inactive,–
OC1OC[C@@H](O)[C@H](O)[C@H]1O (stereo not given in full),inactive,–
CC[Si](OC(C)=O)(OC(C)=O)OC(C)=O,inactive,–
O=C1CCCCCCCCCCCCCCO1,–,26.5 µM (active)
O=C(O)c1cn(-c2ccc(F)cc2)c2cc(N3CCNCC3)c(F)cc2c1=O,inactive,–
CC(=O)O[C@]1(C(C)=O)CC[C@H]2[C@@H]3C[C@H](C)C4=CC(=O)CC[C@]4(C)[C@H]3CC[C@@]21C,inactive,–
C=C(C)C(=O)O[C@H]1C[C@@H]2CC[C@@]1(C)C2(C)C,–,12.2 µM (active)
COc1cc(C=O)ccc1OC(=O)C(C)C,inactive,–
O=[N+]([O-])c1cc(C(F)(F)F)ccc1Cl,inactive,–
Cc1ccc(O)c(C(C)(C)C)c1,–,36.7 µM (active)
O=C(O)c1cn(C2CC2)c2cc(N3CCNCC3)c(F)cc2c1=O,inactive,–

Compound,outcome,AC50
CC1CCC(C(C)CS)CC1S (stereo not given),–,36.7 µM (active)
C#C[C@]1(O)CC[C@H]2[C@@H]3CCC4=Cc5oncc5C[C@]4(C)[C@H]3CC[C@@]21C,inactive,–
CCn1c2ccccc2c2cc(N)ccc21,inactive,–
O=C=NC1CCC(CC2CCC(N=C=O)CC2)CC1 (stereo not given),–,3.97 µM (active)
Nc1cc([N+](=O)[O-])ccc1O,inactive,–
O=C1OC2(c3cc(Br)c(O)c(Br)c3Oc3c2cc(Br)c(O)c3Br)c2c(Cl)c(Cl)c(Cl)c(Cl)c21,–,4.1 µM (active)
CCCCC/C=C/C=C/C=O,–,29.5 µM (active)
CC(C)(COC(=O)c1ccccc1)COC(=O)c1ccccc1,–,11.4 µM (active)
CCCCC(CC)COC(=O)/C=C\C(=O)OCC(CC)CCCC (stereo not given),inactive,–
COC(=O)c1ccc(C)cc1,inactive,–
Cc1ccc(Nc2ccc(O)c3c2C(=O)c2ccccc2C3=O)cc1,–,1.13 µM (active)
Cc1ccc2n[nH]nc2c1,inactive,–
C=CCOC(=O)CCC1CCCCC1,inactive,–
C=C[Si](OCC)(OCC)OCC,inactive,–
CC(=O)Nc1ccccc1O,inactive,–
CCC(=O)OCc1ccccc1,inactive,–
CN(CCOc1ccc(CC2SC(=O)NC2=O)cc1)c1ccccn1 (stereo not given),inactive,–
BrC1CCC(Br)C(Br)CCC(Br)C(Br)CCC1Br (stereo not given),inactive,–
N#Cc1ccc(CC(=NNC(=O)Nc2ccc(OC(F)(F)F)cc2)c2cccc(C(F)(F)F)c2)cc1,inactive,–
CC(=O)/C=C/C1=C(C)CCCC1(C)C,inactive,–

# Reference: PubChem BioAssay (EPA / NIEHS)
